Consider 40 compounds from PubChem BioAssay (Tox21).

Each structure is given as a SMILES string. The source made the active and inactive calls. Entries that show only a call come without a potency. Calls follow the shape of the dose curve; as a rule, active = well fitted activation curve with a large enough effect in the repeat runs; inconclusive = weak or mixed curves; inactive = flat fitted curve, though single readings scatter.
Potency is read from the fitted curve at half-maximal effect.

The nature of the assay: A CellTox Green Cytotoxicity Assay to monitor cytotoxicity in HEK293 cells - 0 hour (AID 1224869). Also: nearly all actives have a fitted effect of over 50% in size. The settings on record: CellTox Green fluorescence; series mostly up to 76.8 µM. From the text: National Center for Advancing Translational Sciences [NCATS]
NIH Chemical Genomics Center [NCGC]
U.S. Environmental Protection Agency [EPA]
National Institutes of Environmental Health Sciences [NIEHS]
National Toxicology Program [NTP]
Cell-based models are critical for drug discovery. Determining the natural cytotoxic effects resulting from test compounds is an essential research activity. A CellTox Green Cytotoxicity Assay to monitor cytotoxicity in real time of continues cell culture during 40 hours of the compound treatment was used to screen Tox21 10K library compounds in Hek293 cells. CellTox Green Cytotoxicity Assay is a nonlytic, homogeneous, biofluorescent method to measure cytotoxicity in cell culture after experimental manipulation. The assay system uses a proprietary asymmetric cyanine dye that is excluded from viable cells but preferentially stains the dead cell's DNA. […] Viable cells produce no appreciable increases in fluorescence. Therefore, the fluorescence signal produced by the binding interaction with dead cell DNA is proportional to cytotoxicity.
The mixture of Hek293 cell suspension and reagents were dispensed at 600cells/6 ul/well in 1536-well tissue culture treated black solid bottom plates using a Multidrop dispenser. After the assay plates were incubated at a 37 C/5% CO2 incubator for 5 hours, 23 nL of compounds dissolved in DMSO, positive and negative controls was transferred to the assay plate by a pintool work station. The plates were incubated at 37 C for 40 hours. The fluorescence intensity were measured at 0h, 8h, 16h, 24h, 32h and 40h time points using ViewLux plate reader during compound treatment.
`O=S(=O)(Oc1ccc(Cl)cc1)c1ccc(Cl)cc1`: the Potency result is “inactive”.

Consider `CC(C)C(=O)OCC(C)(C)C(OC(=O)C(C)C)C(C)C` (stereo not given), for which the Potency result is “inactive”.

For `Cc1cc(C)cc(C)c1`, the Potency result was “inactive”.

As for `COC(=O)c1sccc1S(=O)(=O)NC(=O)Nc1nc(C)nc(OC)n1`, the Potency entry was “inactive”.

Turning to `c1cc(OCC2CO2)ccc1Cc1ccc(OCC2CO2)cc1` (stereo not given), the Potency result was “inactive”.

For `CNC(=O)Oc1cccc2c1OC(C)(C)O2`, the Potency result is “inactive”.

`Brc1ccc(Oc2cc(Br)c(Br)cc2Br)c(Br)c1`: the Potency result was “inactive”.

Turning to `CCCCCCCCCCCOC(=O)c1ccccc1C(=O)OCCCCCCCCCCC`, the Potency entry was “inactive”.

In the case of `Cc1cccc(N)c1N`, the Potency entry is “inactive”.

Take `CCCCC(CC)COC(=O)c1ccc(C(=O)OCC(CC)CCCC)c(C(=O)OCC(CC)CCCC)c1` (stereo not given): the Potency result was “inactive”.

`CCOP(=S)(OCC)O/N=C(\C#N)c1ccccc1`: the Potency result is “inactive”.

With `CN(C)c1ccc(C(=O)c2ccc(N(C)C)cc2)cc1`, the Potency entry was “inactive”.

In the case of `CCCCCCOC(=O)c1ccccc1C(=O)OCCCCCC`, the Potency result was “inactive”.

Consider `CCN(CC)C(=O)SCc1ccc(Cl)cc1`, for which the Potency entry is “inactive”.

In the case of `CC(O)CCO` (stereo not given), the Potency entry was “inactive”.

As for `Oc1cc(Cl)c(Cl)cc1Cl`, the Potency result is “inactive”.

In the case of `COP(=S)(OC)Oc1cc(Cl)c(Cl)cc1Cl`, the Potency entry was “inactive”.

On to `ClC1C(Cl)C(Cl)C(Cl)C(Cl)C1Cl` (stereo not given), for which the Potency entry is “inactive”.

Consider `CCCCNC(=O)n1c(NC(=O)OC)nc2ccccc21`, for which the Potency result was “inactive”.

For `c1ccc(-c2cccc(-c3ccccc3)c2)cc1`, the Potency entry was “inactive”.

With `c1ccc(NNc2ccccc2)cc1`, the Potency entry was “inactive”.

As for `C=CCN(CC=C)C(=O)C(Cl)Cl`, the Potency entry was “inactive”.

Regarding `Cc1cc(Cl)ccc1OCCCC(=O)O`, the Potency result is “inactive”.

As to `N#CCCCl`, the Potency entry is “inactive”.

As for `c1nc[nH]n1`, the Potency entry is “inactive”.

`Nc1ccc(Cl)cc1N`: the Potency was 40 µM (active).

Take `Oc1c(Cl)c(Cl)c(Cl)c(Cl)c1Cl`: the Potency entry is “inactive”.

As for `O=P(O)(O)CCCl`, the Potency entry was “inactive”.

Consider `CCN(N=O)C(N)=O`, for which the Potency result is “inactive”.

In the case of `CC1(C)C(C=C(Cl)Cl)C1C(=O)OC(C#N)c1cccc(Oc2ccccc2)c1` (stereo not given), the Potency result is “inactive”.

As to `CCCCCCCCC(=O)NCc1ccc(O)c(OC)c1`, the Potency entry was “inactive”.

On to `COc1ccc(C=O)cc1`, for which the Potency result was “inactive”.

For the compound `CCN(CC)C(=O)/C(Cl)=C(\C)OP(=O)(OC)OC`, the Potency entry was “inactive”.

`CCCCCCCCOC(=O)c1ccccc1C(=O)OCCCCCCCC`: the Potency entry is “inactive”.

As to `CC(C)Oc1cc(-n2nc(C(C)(C)C)oc2=O)c(Cl)cc1Cl`, the Potency entry was “inactive”.

`COP(=S)(OC)Oc1ccc([N+](=O)[O-])cc1`: the Potency result was “inactive”.

Consider `NNC(=S)NN`, for which the Potency entry is “inactive”.

Regarding `OCC(O)CO`, the Potency entry was “inactive”.

Turning to `C#CCOS(=O)OC1CCCCC1Oc1ccc(C(C)(C)C)cc1` (stereo not given), the Potency result is “inactive”.

With `CNC(=O)N(C)c1nnc(C(C)(C)C)s1`, the Potency result was “inactive”.
